Results on ten molecules are retold here after the supplement of paper PMC4022240.

Assay in all cases: peptide microarray binding signal (635 nm), min-max normalized on array (fraction of array maximum); higher = stronger binding
What all share (conditions): peptide region: H2B 17-29

Assay [1] concerns the target T1, HaloTag-ATRX ADD domain (163-292).
T1 chain: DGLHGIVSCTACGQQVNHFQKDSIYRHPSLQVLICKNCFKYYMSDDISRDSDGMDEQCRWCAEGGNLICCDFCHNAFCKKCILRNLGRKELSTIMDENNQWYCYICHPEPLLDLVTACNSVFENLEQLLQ
The procedure: (§1)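 Histone 13-mer peptides were synthesized as cellulose conjugates with a C-terminal 20-atom PEG linker and printed in triplicate on nitrocellulose. The sequence given is the unmodified backbone; PTMs (Kme1/2/3, Kac, Sph/Tph, Rme/Rme2a/Rme2s, Rcit) are listed in the label and the 'peptide modifications' condition. Slides were probed at 4 °C for 1 h with biotin-labelled (HQ)5-HaloTag reader fusions (ATRX-ADD, ING2-PHD) then streptavidin-Alexa647, or with rabbit histone antibodies then anti-rabbit Alexa647. The mean 635 nm signal of the triplicate spots was scaled 0-1 between the lowest and highest values on each array.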

In assay [2] the target is HaloTag-ING2 PHD (mouse Ing2 200-280). As to the method:
as §1

Assay [3] deals with anti-H3K4me3 antibody ab8580. As to the method:
as §1

In assay [4] the target is anti-H3K9me3 antibody ab8898. The procedure: as §1
Where [5] appears, read: peptide modifications: H2BK23ac, binder concentration: 1:2,000 dilution.
The mark [6] stands for this setting: peptide modifications: H2BK23ac, binder concentration: 1:10,000 dilution.
[7] abbreviates: peptide modifications: H2BK24ac H2BK27ac, binder concentration: 1:2,000 dilution.
Where [8] appears, read: peptide modifications: H2BK24ac H2BK27ac, binder concentration: 1:10,000 dilution.
Setting [9] is: peptide modifications: H2BK27ac, binder concentration: 1:2,000 dilution.
Setting [10] is: peptide modifications: H2BK27ac, binder concentration: 1:10,000 dilution.
Where [11] appears, read: peptide modifications: H2BK28ac, binder concentration: 1:2,000 dilution.
[12] abbreviates: peptide modifications: H2BK28ac, binder concentration: 1:10,000 dilution.
Where [13] appears, read: peptide modifications: H2BK23ac H2BK24ac H2BK28ac, binder concentration: 1:2,000 dilution.
[14] abbreviates: peptide modifications: H2BK23ac H2BK24ac H2BK28ac, binder concentration: 1:10,000 dilution.
Setting [15] is: peptide modifications: H2BK20ac H2BK27ac, binder concentration: 1:2,000 dilution.
Where [16] appears, read: peptide modifications: H2BK20ac H2BK27ac, binder concentration: 1:10,000 dilution.
[17] abbreviates: peptide modifications: H2BK24ac H2BK28ac, binder concentration: 1:2,000 dilution.
Setting [18] is: peptide modifications: H2BK24ac H2BK28ac, binder concentration: 1:10,000 dilution.
[19] abbreviates: peptide modifications: H2BK20ac H2BK27ac H2BK28ac, binder concentration: 1:2,000 dilution.
Where [20] appears, read: peptide modifications: H2BK20ac H2BK27ac H2BK28ac, binder concentration: 1:10,000 dilution.
The mark [21] stands for this setting: peptide modifications: H2BK24ac H2BK27ac H2BK28ac, binder concentration: 1:2,000 dilution.
Setting [22] is: peptide modifications: H2BK24ac H2BK27ac H2BK28ac, binder concentration: 1:10,000 dilution.
The mark [23] stands for this setting: peptide modifications: H2BK27ac H2BK28ac, binder concentration: 1:2,000 dilution.
Where [24] appears, read: peptide modifications: H2BK27ac H2BK28ac, binder concentration: 1:10,000 dilution.

± gives the standard deviation.

Turning to AVTKAQKKDGKKR [H2B 17-29 A V T K A Q Kac K D G K K R], the “peptide microarray binding signal” value came out at 0.00376 ± 0.00013 in assay [1] (peptide modifications: H2BK23ac, binder concentration: 50 nM); 0.00514 ± 0.0009 in assay [1] (peptide modifications: H2BK23ac, binder concentration: 500 nM); 0.00424 ± 9.6e-05 in assay [2] (peptide modifications: H2BK23ac, binder concentration: 10 nM); 0.00666 ± 0.00022 in assay [2] (peptide modifications: H2BK23ac, binder concentration: 100 nM); 0.00051 ± 9.7e-05 in assay [3] (setting [5]); 0.000742 in assay [3] (setting [6]). In addition, the “peptide microarray binding signal” value in assay [4] (setting [5]) is 0.000498 ± 3.6e-05; in assay [4] (setting [6]), 0.00104 ± 1.1e-05.
On to AVTKAQKKDGKKR [H2B 17-29 A V T K A Q K Kac D G Kac K R], for which the “peptide microarray binding signal” value in assay [1] (peptide modifications: H2BK24ac H2BK27ac, binder concentration: 50 nM) is 0.00238 ± 4.6e-05; in assay [1] (peptide modifications: H2BK24ac H2BK27ac, binder concentration: 500 nM) it was 0.0059 ± 0.00037; in assay [2] (peptide modifications: H2BK24ac H2BK27ac, binder concentration: 10 nM), 0.00197 ± 4.6e-05; in assay [2] (peptide modifications: H2BK24ac H2BK27ac, binder concentration: 100 nM), 0.00177 ± 6.2e-05; in assay [3] (setting [7]), 0.00138 ± 0.0002; in assay [3] (setting [8]) it was 0.000685 ± 7.2e-06. For the same molecule, the “peptide microarray binding signal” value in assay [4] (setting [7]) came to 0.000227 ± 4.1e-06; in assay [4] (setting [8]) it was 0.000346 ± 3.8e-06.
Turning to AVTKAQKKDGKKR [H2B 17-29 A V T K A Q K K D G Kac K R], the “peptide microarray binding signal” value in assay [1] (peptide modifications: H2BK27ac, binder concentration: 50 nM) was 0.00248 ± 9e-05; in assay [1] (peptide modifications: H2BK27ac, binder concentration: 500 nM), 0.00624 ± 0.00045; in assay [2] (peptide modifications: H2BK27ac, binder concentration: 10 nM) it was 0.00185 ± 3.3e-05; in assay [2] (peptide modifications: H2BK27ac, binder concentration: 100 nM), 0.00149 ± 4.1e-05; in assay [3] (setting [9]) it was 0.00126 ± 4.4e-05; in assay [3] (setting [10]) it was 0.000913 ± 1.6e-05. Moreover, the “peptide microarray binding signal” value is 0.000302 ± 3.1e-06 in assay [4] (setting [9]) and 0.000404 ± 4.4e-06 in assay [4] (setting [10]).
AVTKAQKKDGKKR [H2B 17-29 A V T K A Q K K D G K Kac R]: the “peptide microarray binding signal” value in assay [1] (peptide modifications: H2BK28ac, binder concentration: 50 nM) amounted to 0.00194 ± 4.1e-05; in assay [1] (peptide modifications: H2BK28ac, binder concentration: 500 nM) it was 0.00486 ± 0.00024; in assay [2] (peptide modifications: H2BK28ac, binder concentration: 10 nM) it was 0.00209 ± 2.4e-05; in assay [2] (peptide modifications: H2BK28ac, binder concentration: 100 nM) it was 0.00142 ± 1.5e-05; in assay [3] (setting [11]), 0.000396 ± 7e-06; in assay [3] (setting [12]), 0.000628 ± 6.7e-06. The “peptide microarray binding signal” value came to 0.000166 ± 3.6e-06 in assay [4] (setting [11]) and 0.000346 ± 3.8e-06 in assay [4] (setting [12]).
For the molecule AVTKAQKKDGKKR [H2B 17-29 A V T K A Q Kac Kac D G K Kac R], the “peptide microarray binding signal” value was found to be 0.0036 ± 3.9e-05 in assay [1] (peptide modifications: H2BK23ac H2BK24ac H2BK28ac, binder concentration: 50 nM); 0.00652 ± 0.00023 in assay [1] (peptide modifications: H2BK23ac H2BK24ac H2BK28ac, binder concentration: 500 nM); 0.00561 ± 8.2e-05 in assay [2] (peptide modifications: H2BK23ac H2BK24ac H2BK28ac, binder concentration: 10 nM); 0.00822 ± 0.00014 in assay [2] (peptide modifications: H2BK23ac H2BK24ac H2BK28ac, binder concentration: 100 nM); 0.00143 ± 0.00012 in assay [3] (setting [13]); 0.00217 ± 0.00011 in assay [3] (setting [14]). Besides, the “peptide microarray binding signal” value stood at 0.000544 ± 2.3e-05 in assay [4] (setting [13]) and 0.00098 ± 1.7e-05 in assay [4] (setting [14]).
AVTKAQKKDGKKR [H2B 17-29 A V T Kac A Q K K D G Kac K R]: the “peptide microarray binding signal” value was found to be 0.00332 ± 9.9e-05 in assay [1] (peptide modifications: H2BK20ac H2BK27ac, binder concentration: 50 nM); 0.00976 ± 0.00025 in assay [1] (peptide modifications: H2BK20ac H2BK27ac, binder concentration: 500 nM); 0.00573 ± 0.0013 in assay [2] (peptide modifications: H2BK20ac H2BK27ac, binder concentration: 10 nM); 0.00397 ± 0.00018 in assay [2] (peptide modifications: H2BK20ac H2BK27ac, binder concentration: 100 nM); 0.00349 ± 0.00028 in assay [3] (setting [15]); 0.000856 ± 8.9e-06 in assay [3] (setting [16]). The “peptide microarray binding signal” value stood at 0.000755 ± 1.7e-05 in assay [4] (setting [15]) and 0.000461 ± 8.7e-06 in assay [4] (setting [16]).
For the molecule AVTKAQKKDGKKR [H2B 17-29 A V T K A Q K Kac D G K Kac R], the “peptide microarray binding signal” value was 0.00524 ± 0.00097 in assay [1] (peptide modifications: H2BK24ac H2BK28ac, binder concentration: 50 nM); 0.00786 ± 0.0018 in assay [1] (peptide modifications: H2BK24ac H2BK28ac, binder concentration: 500 nM); 0.00412 ± 0.00017 in assay [2] (peptide modifications: H2BK24ac H2BK28ac, binder concentration: 10 nM); 0.00432 ± 0.00035 in assay [2] (peptide modifications: H2BK24ac H2BK28ac, binder concentration: 100 nM); 0.00034 ± 3.1e-05 in assay [3] (setting [17]); 0.00131 ± 5.7e-05 in assay [3] (setting [18]). In addition, the figures for the “peptide microarray binding signal” value in assay [4] (setting [17]) and in assay [4] (setting [18]) were 0.000695 ± 4.4e-05 and 0.000519 ± 5.6e-06, respectively.
For the molecule AVTKAQKKDGKKR [H2B 17-29 A V T Kac A Q K K D G Kac Kac R], the “peptide microarray binding signal” value in assay [1] (peptide modifications: H2BK20ac H2BK27ac H2BK28ac, binder concentration: 50 nM) was determined as 0.00398 ± 4.1e-05; in assay [1] (peptide modifications: H2BK20ac H2BK27ac H2BK28ac, binder concentration: 500 nM), 0.00567 ± 0.00013; in assay [2] (peptide modifications: H2BK20ac H2BK27ac H2BK28ac, binder concentration: 10 nM) it was 0.003819 ± 3.5e-05; in assay [2] (peptide modifications: H2BK20ac H2BK27ac H2BK28ac, binder concentration: 100 nM), 0.00404 ± 0.00021; in assay [3] (setting [19]) it was 0.000812 ± 0.00014; in assay [3] (setting [20]), 0.00114 ± 1.2e-05. Moreover, the “peptide microarray binding signal” value was 0.0005135 ± 4.8e-06 in assay [4] (setting [19]) and 0.00075 ± 7.9e-06 in assay [4] (setting [20]).
With AVTKAQKKDGKKR [H2B 17-29 A V T K A Q K Kac D G Kac Kac R], the “peptide microarray binding signal” value in assay [1] (peptide modifications: H2BK24ac H2BK27ac H2BK28ac, binder concentration: 50 nM) worked out at 0.00295 ± 3.3e-05; in assay [1] (peptide modifications: H2BK24ac H2BK27ac H2BK28ac, binder concentration: 500 nM), 0.00638 ± 0.0005; in assay [2] (peptide modifications: H2BK24ac H2BK27ac H2BK28ac, binder concentration: 10 nM), 0.0037 ± 7.9e-05; in assay [2] (peptide modifications: H2BK24ac H2BK27ac H2BK28ac, binder concentration: 100 nM) it was 0.00716 ± 0.00073; in assay [3] (setting [21]), 0.000944 ± 5.4e-05; in assay [3] (setting [22]), 0.00108. Also, the “peptide microarray binding signal” value in assay [4] (setting [21]) was 0.000634 ± 9.9e-06; in assay [4] (setting [22]), 0.00098 ± 3e-05.
On to AVTKAQKKDGKKR [H2B 17-29 A V T K A Q K K D G Kac Kac R], for which the “peptide microarray binding signal” value stood at 0.0047 ± 0.00043 in assay [1] (peptide modifications: H2BK27ac H2BK28ac, binder concentration: 50 nM); 0.00386 ± 0.00024 in assay [1] (peptide modifications: H2BK27ac H2BK28ac, binder concentration: 500 nM); 0.00418 ± 6.5e-05 in assay [2] (peptide modifications: H2BK27ac H2BK28ac, binder concentration: 10 nM); 0.00276 ± 0.00023 in assay [2] (peptide modifications: H2BK27ac H2BK28ac, binder concentration: 100 nM); 0.00017 ± 5.6e-06 in assay [3] (setting [23]); 0.00114 ± 1.2e-05 in assay [3] (setting [24]). In addition, the “peptide microarray binding signal” value was determined as 0.000544 ± 3e-05 in assay [4] (setting [23]) and 0.0011 ± 4e-05 in assay [4] (setting [24]).
